A short description of assay [1]: NCI Yeast Anticancer Drug Screen. Data for the rad50 strain (AID 155).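 Note: 0% = growth of vehicle-only cultures of the same strain.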 Conditions: S. cerevisiae rad50 strain growth inhibition, active compounds read high; at 50.0 µM unless noted. An outline of the steps:
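Cells are treated with compound, grown, and their growth is then scored against vehicle-only cultures of the same repair-deficient yeast strain.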

Assay [2] in a line: NCI Yeast Anticancer Drug Screen. Data for the mec2-1 strain (AID 157). The conditions noted are these: S. cerevisiae mec2-1 strain, active compounds read high; at 50.0 µM unless noted. An outline of the steps:
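Compounds were applied to mec2-1 yeast cells. Their growth was then compared with that of vehicle-treated cultures to give growth inhibition.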

Assay [3] is described as follows: NCI Yeast Anticancer Drug Screen. Data for the sgs1 mgt1 strain (AID 161).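 Note: 0% = growth of cultures given vehicle only.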 Conditions: S. cerevisiae sgs1 mgt1 strain, active compounds read high; at 50.0 µM unless noted. An outline of the steps:
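Growth of a repair-deficient yeast mutant was monitored after compound treatment and expressed as inhibition relative to vehicle-treated cultures.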

Assay [4] in a line: NCI Yeast Anticancer Drug Screen. Data for the cln2 rad14 strain (AID 165).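 Note: 0% = growth equal to vehicle treated cultures.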 Conditions: S. cerevisiae cln2 rad14 strain, active compounds read high; at 50.0 µM unless noted. An outline of the steps: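 Strain: cln2 rad14 yeast, altered in cell cycle control and DNA damage repair. Read-out: growth inhibition vs vehicle.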
Assay [5] in a line: NCI Yeast Anticancer Drug Screen. Data for the bub3 strain (AID 167). The conditions noted are these: S. cerevisiae bub3 mutant strain, active compounds read high; at 50.0 µM unless noted. An outline of the steps: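 Part of a panel of yeast mutants defective in DNA damage repair or cell cycle regulation. Each strain is grown with compound, and inhibition is calculated relative to solvent-treated cultures.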

Assay [6] can be described thus: NCI Yeast Anticancer Drug Screen. Data for the mlh1 rad18 strain (AID 175). Conditions: S. cerevisiae mlh1 rad18 strain growth inhibition, active compounds read high; at 50.0 µM unless noted. An outline of the steps:
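A repair-deficient yeast strain is exposed to test compound, and growth is scored relative to vehicle-treated controls.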

The record followed here is PubChem BioAssay (NCI).

Structures are written as SMILES. This is part of a sample that, as a whole, favours compounds with a hit. Of some 79,000 tested, about 15% had one in any assay. Unmarked numbers belong to inactive results. Activity calls are given as the source filed them. Cut-off read from the data, not from the text of the source: active = growth inhibition above about 70%; inactive = the rest.

`Nc1c(Cl)ncnc1Nc1ccc(CCO)cc1`: the growth inhibition in assay [1] is -3.6%; in assay [2], -9.25%; in assay [3], 22.6%; in assay [4], -60.3%; in assay [5], -4.4%; in assay [6] it was -8.75%.
For `COc1c2c(cc3c1C(CCCc1ccccc1)N(C)CC3)OCO2` (stereo not drawn), the growth inhibition in assay [1] was 22.4%; in assay [2], 7.6%; in assay [3] it was 30.7%; in assay [4] it was 11.5%; in assay [5], 9.75%; in assay [6], 28.6%.
For `CC(=O)OC1CC2CC1C1OC21` (stereo not drawn), the growth inhibition in assay [1] is -2.25%; in assay [2], -15.3%; in assay [3] it was -22.1%; in assay [4], -1.8%; in assay [5], -11.7%; in assay [6], -6.65%.
As for `CC(C)N(C(=O)C12C3C4C1C1C2C3C41C(=O)N(C(C)C)C(C)C)C(C)C` (stereo not drawn), the growth inhibition was -1.85% in assay [1]; -9.2% in assay [2]; -12.9% in assay [3]; -1% in assay [4]; 8.45% in assay [5]; -26.5% in assay [6].
Regarding `CN1c2ccccc2N(C)C23N(C)c4ccccc4N(C)C12N(C)c1ccccc1N3C` (stereo not drawn), the growth inhibition is -33% in assay [1]; 1.8% in assay [2]; -67.4% in assay [3]; 18.7% in assay [4]; -22.1% in assay [5]; -20.9% in assay [6].
Regarding `CC(C)(C1CCC([Si](C2CCCCC2)(C2CCCCC2)C2CCCCC2)CC1)[Si](C1CCCCC1)(C1CCCCC1)C1CCCCC1` (stereo not drawn), the growth inhibition is 8% in assay [1]; -0.15% in assay [2]; -14.4% in assay [3]; -7.2% in assay [4]; 3.3% in assay [5]; -1.95% in assay [6].
Turning to `C/C(=N/O)c1ccncc1`, the growth inhibition in assay [1] is 1.15%; in assay [2] it was -3%; in assay [3] it was 1.65%; in assay [4], 11.2%; in assay [5] it was 16.1%; in assay [6] it was -6.9%.
For `Nc1nnc2nc(CC(=O)c3ccc(Cl)c(Cl)c3)/c(=C/C(=O)c3ccc(Cl)c(Cl)c3)n12`, the growth inhibition in assay [1] is 11.5%; in assay [2], 12.3%; in assay [3] it was -12.3%; in assay [4], 17.2%; in assay [5] it was 1.7%; in assay [6], -10.2%.
Turning to `CC(=O)Nc1cccc(OC(=O)Nc2ccc(F)c(Cl)c2)c1`, the growth inhibition in assay [1] was 57.6%; in assay [2], 60.7%; in assay [3], 71.7% (active); in assay [4], 70.7% (active); in assay [5], 56.8%; in assay [6], 82% (active).
For the compound `Cc1ccc2c(-c3cccc4ccccc34)c3ccccc3cc2c1`, the growth inhibition in assay [1] is 5.45%; in assay [2], 9.65%; in assay [3], -12%; in assay [4], -8.4%; in assay [5] it was 8.95%; in assay [6], -7.75%.
For `CCCNCCCCCCNc1cc(OC)cc2cccnc12`, the growth inhibition in assay [1] was 54.9%; in assay [2], 6.05%; in assay [3] it was 39.7%; in assay [4], 63.4%; in assay [5], 31.9%; in assay [6] it was 54.3%.
Consider `CC1(C)OC(=O)C(Cc2ccccc2)(Cc2ccccc2)C(=O)O1`, for which the growth inhibition in assay [1] was 2.2%; in assay [2], -19.9%; in assay [3], -11.8%; in assay [4], 30.1%; in assay [5], -17.1%; in assay [6], -13.9%.
In the case of `CCOC(=O)C(CCc1ccccc1)(NC(C)=O)C(=O)OCC`, the growth inhibition in assay [1] was 10.4%; in assay [2], -7.8%; in assay [3] it was 12.3%; in assay [4], -4.65%; in assay [5], 14.3%; in assay [6], -10%.
For `CCN(CC)c1c(C)c(-c2ccccc2)n[n+]([O-])c1-c1ccccc1`, the growth inhibition was 35.9% in assay [1]; 24.1% in assay [2]; 14.4% in assay [3]; 1.85% in assay [4]; 17.9% in assay [5]; 24.8% in assay [6].
For `Nc1nccs1`, the growth inhibition is -0.45% in assay [1]; -0.65% in assay [2]; 4.75% in assay [3]; 9.4% in assay [4]; -3.15% in assay [5]; 25.7% in assay [6].
As for `O=C(Nc1ccc([N+](=O)[O-])cc1C(=O)O)c1ccc([N+](=O)[O-])cc1`, the growth inhibition was 37.8% in assay [1]; -3.6% in assay [2]; 0.1% in assay [3]; 18.5% in assay [4]; -22.3% in assay [5]; 2% in assay [6].
On to `COc1cc(O)c2c(=O)cc(-c3ccc(O)cc3O)oc2c1CC=C(C)C`, for which the growth inhibition in assay [1] is 43.5%; in assay [2] it was 0.4%; in assay [3] it was -0.25%; in assay [4], 17.7%; in assay [5], -2.8%; in assay [6], -20.5%.
With `CC(=O)C1=CCCCC1`, the growth inhibition in assay [1] was 6.1%; in assay [2], -2.8%; in assay [3], -3.3%; in assay [4], 11.7%; in assay [5], 14.7%; in assay [6] it was -7.8%.
For the compound `CCC(=O)c1ccc(OC)cc1OC`, the growth inhibition was -13.6% in assay [1]; 1.25% in assay [2]; -4.8% in assay [3]; -2.05% in assay [4]; 4.4% in assay [5]; -20.1% in assay [6].
For the compound `Cc1nc(SCC(=O)Nc2ccccc2)c2sc(=S)n(-c3ccccc3)c2n1`, the growth inhibition in assay [1] was -45.9%; in assay [2], -10.2%; in assay [3] it was -0.05%; in assay [4], -5.35%; in assay [5], -19.9%; in assay [6], -18.4%.
Take `O=C(c1ccc(Cl)cc1)N1CCC(CCCc2ccccc2)CC1`: the growth inhibition is -2.2% in assay [1]; 3.45% in assay [2]; -4.3% in assay [3]; 5.05% in assay [4]; 12.8% in assay [5]; -3.2% in assay [6].
In the case of `S=C(c1ccco1)N1CCOCC1`, the growth inhibition in assay [1] was 14.8%; in assay [2], 12%; in assay [3] it was 25.1%; in assay [4] it was 12.7%; in assay [5], 16.2%; in assay [6], 10.8%.
For `NC(=O)C1(N2CCCCC2)CCNCC1`, the growth inhibition in assay [1] was 7.85%; in assay [2], -16.5%; in assay [3], -8.2%; in assay [4], 6.9%; in assay [5] it was -5.45%; in assay [6], 3.95%.
As to `O=S(=O)(c1ccc(Cl)cc1)S(=O)(=O)c1ccc(Cl)cc1`, the growth inhibition in assay [1] is 18.8%; in assay [2] it was 8.5%; in assay [3], 8.6%; in assay [4] it was -18.4%; in assay [5] it was 4.5%; in assay [6], 10.4%.
Regarding `CCNC(=O)Nc1cccc(C)n1`, the growth inhibition in assay [1] was 14.9%; in assay [2] it was 14.1%; in assay [3], 22.8%; in assay [4], 27.6%; in assay [5], 4.4%; in assay [6], 19.4%.
As to `COc1ccc2oc(-c3cc4cc(OC)ccc4o3)cc2c1`, the growth inhibition in assay [1] was -10.7%; in assay [2], -5.7%; in assay [3], -12.8%; in assay [4], -17.9%; in assay [5], -61.2%; in assay [6], -0.55%.
Turning to `C1CCC2=NCCCN2CC1`, the growth inhibition was -13.8% in assay [1]; -23% in assay [2]; 10.6% in assay [3]; -4.8% in assay [4]; 11.8% in assay [5]; -1% in assay [6].
`O=C1C(NCCc2cc(Br)c(O)c(Br)c2)=CC(=O)c2ncccc21`: the growth inhibition in assay [1] was 31.9%; in assay [2], 37%; in assay [3], 33.9%; in assay [4], 18.2%; in assay [5], 34%; in assay [6] it was 28.4%.
With `CC(=O)O/N=C(\C(c1ccccc1)c1ccccc1)C1c2ccccc2-c2ccccc21`, the growth inhibition in assay [1] is 91.3% (active); in assay [2], 88.7% (active); in assay [3], 96.9% (active); in assay [4], 91.2% (active); in assay [5], 64.8%; in assay [6], 96.2% (active).
On to `CCSc1nnc(Sc2c3ccccc3nc3ccccc23)s1`, for which the growth inhibition in assay [1] is 26.9%; in assay [2], 3.15%; in assay [3], -13.1%; in assay [4], 11.4%; in assay [5] it was 16.8%; in assay [6], 76% (active).
For the compound `OC(CN1CCCC1)c1ccccc1` (stereo not drawn), the growth inhibition in assay [1] is -1.8%; in assay [2], -11.2%; in assay [3], 15.9%; in assay [4], 28.6%; in assay [5], -0.25%; in assay [6] it was -30.6%.
With `Cc1nnsc1C(=O)NCc1c(F)cccc1Cl`, the growth inhibition in assay [1] was 6.65%; in assay [2] it was 15.6%; in assay [3] it was 11%; in assay [4] it was 25.4%; in assay [5] it was 37.3%; in assay [6], 28.8%.
For the compound `COc1cccc(Br)n1`, the growth inhibition in assay [1] was -4.15%; in assay [2] it was -17.1%; in assay [3], 6.95%; in assay [4], 15.1%; in assay [5] it was -8.85%; in assay [6], 26.9%.
Turning to `CN(CCO)c1ccccc1`, the growth inhibition is -12.3% in assay [1]; -14.8% in assay [2]; -40.4% in assay [3]; -17.9% in assay [4]; -48.4% in assay [5]; -8% in assay [6].
For `O=c1[nH]cnc2nc(N3CCOCC3)sc12`, the growth inhibition in assay [1] is -15.7%; in assay [2] it was -4.6%; in assay [3] it was -1.7%; in assay [4] it was -5.8%; in assay [5], -6.5%; in assay [6], -4.65%.
In the case of `Cc1cccc(C(C)C)c1N1C(=O)C(=O)C(c2nc3ccccc3o2)C(=O)C1=O`, the growth inhibition was -5.85% in assay [1]; 2.15% in assay [2]; 16.1% in assay [3]; 39.1% in assay [4]; 16.5% in assay [5]; 31.2% in assay [6].
For `COc1ccc(C(=O)Oc2ccccc2C(C)=O)cc1`, the growth inhibition was -2.65% in assay [1]; -7.05% in assay [2]; 0.7% in assay [3]; -24.6% in assay [4]; -5.6% in assay [5]; -12.8% in assay [6].
On to `Cc1ccc(/C=C/C(=O)C(C)CN(C)C)cc1C` (stereo not drawn), for which the growth inhibition in assay [1] was -1%; in assay [2], -15.4%; in assay [3], 26.1%; in assay [4] it was 0.95%; in assay [5], 0.3%; in assay [6], 9.65%.
